The structures appear in SMILES notation. Out of some 65,000 compounds screened, about 2,100 (3.2%) showed an effect of 50% or more. The median lay at about -52%. What follows is part of a selection rich in strong results, with near analogues and random picks from the rest.

In this assay the test system is Plasmodium falciparum. In words: Screen against P. falciparum Asexual Blood Stage (ABS), at 5uM. It is filed as functional, Dd2. Conditions: tested at 5 uM.
Turning to `CN1CCOC(CNC(=O)C2(c3cccc(C(F)(F)F)c3)CCCC2)C1` (stereo not drawn), the INHIBITION is recorded as 55.9%.
The same measure for `CCN(C)c1cc(CNC(=O)CNC(=O)CC2CCCCC2)ccn1`: -24.9%.
The same measure for `Cc1nc(CN2C[C@@H](NS(=O)(=O)N(C)C)[C@H](C(C)C)C2)cs1`: 19.1%; for `CN(C)c1ccc(C(=O)N2CCC(c3cc4cnccc4[nH]3)CC2)cc1`: 29.8%.
The same measure for `O=C(COc1ccc2c(c1)CCC2)NS(=O)(=O)c1cncc(Br)c1`: -108%; for `CC(=O)c1cc(CN2CCCCC2c2nc3cc(F)ccc3[nH]2)cs1` (stereo not drawn): 12.3%.
Regarding `OC(CNCCn1cccn1)c1cccc(F)c1` (stereo not drawn), the INHIBITION was -25.4%.
On to `Cc1nc(CN2CCCC23CCN(c2nc4ccccc4s2)CC3)co1`, for which the INHIBITION is given as 9.68%.
The same measure for `Cc1nc(COc2ccc(CNCCn3cccn3)cc2)cs1`: -107%.
Consider `CCOCCN1CCN(CCOCC(F)(F)F)CC1`, for which the INHIBITION is -38.7%.
The same measure for `O=C(CSCC1CC1)N1CCCN(c2ccc(F)cc2)CC1`: -42.8%; for `O=C(C1CCS(=O)(=O)CC1)N1C[C@@H]2CC[C@H]1CN(Cc1ccccc1)C2`: -51.3%; for `CC(C)n1nc(Cn2cccc2)c2c1CN(Cc1ccoc1)C2`: -92.6%.
The same measure for `CCOCC1c2c(cnn2C)CCN1C(=O)c1ccncn1` (stereo not drawn): -224%.
For `CC1CN(Cc2ccccc2)CCCN1CCS(C)(=O)=O` (stereo not drawn), the INHIBITION was 39.2%.
Consider `CCC[C@H]1CN(S(=O)(=O)c2ccc(-c3c(C)noc3C)s2)C[C@@H]1N`, for which the INHIBITION amounted to 72.8%.
For the molecule `OC1(CN2CCCCC2)CCN(c2cc(C(F)(F)F)ccn2)C1` (stereo not drawn), the INHIBITION was 39.2%.
The same measure for `COCCNCc1ccc(OCC(=O)NC(C)(C)C)cc1`: -80.9%.
In the case of `CC(C)N(C)Cc1cnc2n1CCN(C(=O)c1cccs1)C2` it was 62.6%; in that of `O=C(c1ccncc1)N1CCOC2(CCCN(c3nncs3)C2)C1` (stereo not drawn), -74.2%.
Regarding `O=C1N(Cc2cccc(F)c2F)CCCC1(O)CNCc1ccccn1` (stereo not drawn), the INHIBITION is on record as 4.26%.
In the case of `CC(C)N(C)CC(=O)NCc1ccccc1N1CCN(C)CC1` it was 43.8%; in that of `CCO[C@H]1C[C@@H](O)C12CCN(C(=O)CC(F)(F)F)CC2`, -105%.
In the case of `c1nn(C2CCCCC2)cc1-c1cncn1CCCN1CCCCC1`, the INHIBITION came to 62.1%.
Turning to `c1csc(CCNc2nc(-c3ccncc3)nc3c2CCNCC3)c1`, the INHIBITION amounted to 53.5%.
The same measure for `Cc1nn(C)cc1CN1CCC(C2Nc3ccccc3S(=O)(=O)N2)CC1` (stereo not drawn): -123%; for `COc1cccc(CN2CC(=O)N(c3ccccc3C)CC2C)c1OC` (stereo not drawn): 53.8%.
In the case of `CCCn1nnc2c(sc3nc(N4CCOCC4)c4c(c32)CCC4)c1=O` it was -102%; in that of `CC(=O)N1CCO[C@@H]2CN(S(=O)(=O)c3ccc(F)cc3)CC[C@@H]2C1`, -83.8%.
In the case of `Cc1ccc(C(CNCc2nccn2C)N2CCOCC2)s1` (stereo not drawn) it was -28.6%; in that of `CC(C)c1ccc(O)c(C(=O)NCc2cc[nH]n2)c1`, -97.2%; in that of `O=C(NCCCSc1ccc(F)cc1)C1CCc2cn[nH]c2C1` (stereo not drawn), -54.6%.
Turning to `CC(C)(C)NC(=O)Cn1c(=O)n(Cc2ccco2)c2ncccc21`, the INHIBITION was -56.2%.
In the case of `CCOCC1CN(C(=O)c2cnccn2)Cc2cnn(CC3CC3)c21` (stereo not drawn), the INHIBITION is recorded as -127%.
In the case of `CS(=O)(=O)NC[C@H]1Cn2c(-c3ccccc3)cnc2CO1` it was -21%; in that of `CN(C)CC(C)(C)Cn1cnc(-c2ccccc2)c1-c1cccc(O)c1`, 50.9%; in that of `CC(C)c1nc(N2CCC(N3CCCC(O)C3)CC2)c2cnn(C)c2n1` (stereo not drawn), -33.8%.
In the case of `Cc1cc(N2C[C@H](C3CC3)[C@@H](N)C2)nc(N2CCCCC2)n1` it was 56.4%; in that of `COc1ccc2c(c1)CC(C1CCOCC1)N(C(=O)c1cnccn1)C2` (stereo not drawn), -108%; in that of `CCCN1CCc2c(C(=O)N(C)Cc3ccccn3)nn(C)c2C1`, -23.7%.
As to `Cc1ccc(N2C[C@H]3CCC[C@@H](CN(C)C)[C@H]3C2)nn1`, the INHIBITION is reported as -54.9%.
The same measure for `CN(CC1CCN(CCO)CC1)CC(O)c1ccc(F)cc1` (stereo not drawn): 69.1%.
In the case of `Cc1nccn1CCCn1cncc1-c1ccc2c(c1)CCCN2C` it was -15.5%.
Take `CN1CCOC(CNCCOc2ccc(C#N)cc2)C1` (stereo not drawn): the INHIBITION is recorded as -41.7%.
With `O=C(c1cscn1)N1CCC2(CCN(S(=O)(=O)c3ccccc3)C2)C1` (stereo not drawn), the INHIBITION is -20.8%.
Take `CCn1c(C)cc(C(=O)N2CCC(NC(=O)c3ccc(C)o3)CC2)c1C`: the INHIBITION is -31.2%.
In the case of `Nc1cc(N2CCC(c3cc(Cc4ccccc4)n[nH]3)CC2)ccn1` it was 11.1%; in that of `Cc1nc(CN2CCCN(CCOc3ccc(C#N)cc3)CC2)no1`, -71.7%.
Turning to `Cc1cccnc1C(Cc1ccsc1)NCc1cnc(N(C)C)nc1` (stereo not drawn), the INHIBITION came to 66.6%.
With `COCC(=O)N1CCC2(C1)c1ccccc1S(=O)(=O)N2C` (stereo not drawn), the INHIBITION is given as -58.6%.
Regarding `CN(Cc1ccco1)C[C@H]1OC[C@@H]2CCN(Cc3nccs3)C[C@@H]21`, the INHIBITION is reported as 11.4%.
The same measure for `CCc1nccn1-c1cccc(C2CCCN(C3CCCCC3)C2)n1` (stereo not drawn): 53.2%.
As for `N[C@H]1CN(S(=O)(=O)c2cccnc2)C[C@@H]1C1CC1`, the INHIBITION was -59.9%.
With `CCOc1nnc(CN2CCN(CCOC)CC2)s1`, the INHIBITION was -108%.
On to `C[C@@H]1CN(c2nc3c(cc2C(N)=O)CCC3)CC[C@@]1(O)C1CCC1`, for which the INHIBITION is listed as -80.6%.
The same measure for `O=C1CC(c2cccnc2)c2c(sc3c2CCCC3)N1` (stereo not drawn): 29.8%; for `CCC(=O)N1CCC2(CC1)COCCN2Cc1ccc(F)cc1`: -31.7%.
In the case of `COc1ccc(F)c(CN2CCCC3(CCN(C4CCOCC4)C3)C2)c1` (stereo not drawn), the INHIBITION is given as 3.41%.
In the case of `CN(C)c1ccc(CN(CCCn2ccnc2)Cc2c[nH]cn2)cc1` it was 79.8%; in that of `CN1CCCC(c2nccnc2-c2cccc(Cl)c2)C1` (stereo not drawn), 45.1%; in that of `CCOCC(=O)N1Cc2nnn(C)c2C(COCc2ccccn2)C1` (stereo not drawn), -123%.
With `CCN1CCC(CC(=O)NCc2nc(C)cc(C)n2)CC1`, the INHIBITION is given as -46.7%.
On to `CC(=O)N1CCC(c2nc3ccc(-c4cccc(F)c4)cn3n2)CC1`, for which the INHIBITION turned out to be -83.5%.

Source of the values: ChEMBL document CHEMBL4513216, “Probing the Open Global Health Chemical Diversity Library for Multistage-Active Starting Points for Next-Generation Antimalarials” (ACS Infect Dis, 2020).
